# Assay outcomes from PubChem.
# The list is not random: actives were taken first. Their share in the collection is about 2.8%.
# TRPM1 prom inh: inhibitors of MITF-dependent TRPM1 promoter reporter, primary screen, cell-based, SK-MEL-5, single point, luciferase; SK-MEL-5 TRPM1 promoter luciferase, 24 h; inhibition, % at 12.5 µM; actives 0.83% (n = 330,000);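 active = mean inhibition across replicates of 60% or more, whatever share of single replicates reaches that level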
# CF NFkB inh: inhibitors of PAF-induced NF-kB signaling, primary screen, cell-based, GFP fluorescence, uHTS; AID 588850, 2011; KKLEB NF-kB-GFP reporter, GFP fluorescence overnight; actives 0.86% (n = 360,000); inhibition, % at 5 µM;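 active = at least 50% inhibition at 5 µM, scaled per plate between neutral and stimulator controls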;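 also: PAF is a Pseudomonas aeruginosa culture filtrate used as stimulus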
# Peg3 prom inh: Peg3 promoter-driven luciferase inhibitors, primary screen, cell-based, HeLa, luciferase luminescence; HeLa PEG-Prom luciferase reporter, overnight; inhibition, % at 20 µM; actives 1.7% (n = 360,000);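 active = inhibition of at least 50% at 20 µM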
# HIF-2a block: HIF-2a reporter inhibitors, primary screen, luminescence, 786-0 RCC cells; 786-0 RCC cells HIF-2a reporter, luciferase luminescence, overnight; inhibition, % at 18.8 µM; actives 0.72% (n = 360,000); AID 624352, 2012;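 active = inhibition of the luminescence signal of 40% or more relative to plate controls, in a single-dose primary screen at 18.75 µM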
# KKLEB tox: cytotoxicity in KKLEB CF airway cells, primary screen, cytotoxicity control for CF NF-kB inhibitor project, cell-based, uHTS, fluorescence assay plates | AID 602141, 2011 | actives 0.36% (n = 360,000) | activity change (cytotoxicity), % at 5 µM | KKLEB CF airway cells viability, ATPlite luminescence, overnight; active compounds read low; cells stimulated with P. aeruginosa culture filtrate;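 active = corrected activity change at or below -50% at 5 µM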
# Shn3 3UTR inh: reduction of Shn3 3'UTR firefly luciferase signal, primary screen, Schnurri-3 inhibitor project, cell-based, Clone20 osteoblasts, set 2; inhibition, % at 12.5 µM; Clone20 osteoblast Shn3 3'UTR firefly luciferase, 24 h; actives 0.52% (n = 360,000);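 active = mean inhibition of at least 75% with every replicate also reaching 75%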
# Numbers stand for hits; 0 = inactive; - = not tested or not shown.
SMILES,TRPM1 prom inh,CF NFkB inh,Peg3 prom inh,HIF-2a block,KKLEB tox,Shn3 3UTR inh
COc1ccc(C(C#N)=C2C=CC(=NO)C=C2)cc1,0,0,0,0,0,0
COc1ccc([C@@]2(C(C)C)ON(c3ccccc3C(F)(F)F)C2=O)cc1,0,53,62,0,0,0
COc1ccc(C(C)=NNC(=O)c2cccc(S(=O)(=O)N3CCCC3)c2)cc1,0,0,0,0,0,0
Cc1ccc(NS(=O)(=O)c2ccc(NC(=O)CN(c3cc([N+](=O)[O-])ccc3C)S(C)(=O)=O)cc2)c(C)c1,0,0,50.1,0,0,0
Cc1ccc(-n2nnnc2CNC(=O)c2ccc([N+](=O)[O-])o2)cc1C,62,0,0,0,0,0
Cc1cc(C)c2nc(NNC(=O)c3ccc(S(=O)(=O)N4CCc5ccccc5C4)cc3)sc2c1,77.7,0,75.0,0,0,93.2
O=C1C(O)=CC(=C(c2ccccc2)c2ccccc2)c2ccccc21,61,0,0,0,0,0
COc1ccc(CN2CCN(C(c3ccc(F)cc3)c3ccc(F)cc3)CC2)c(OC)c1OC,0,0,77,0,0,0
Nc1ncnc2c1ncn2[C@@H]1O[C@H](CO)[C@@H](O)[C@H]1O,0,0,0,0,0,0
O=C(NCc1ccccc1)c1ccc(-c2cn[nH]c2)c2ccoc12,-,54,0,0,-67,0
O=C(CSc1n[nH]c(=O)n1-c1ccccc1)N1CCOCC1,0,0,0,0,0,0
CC(C)C(=O)NC(c1ccc([N+](=O)[O-])cc1)c1c(O)ccc2ccccc12 (stereo not drawn),0,0,52,0,0,0
O=C(CCl)Nc1cn(-c2ccccc2)nc1-c1ccc(F)cc1,0,0,0,0,0,96
CN(C)c1ccc(C(=O)c2ccc(O)cc2O)cc1,0,0,0,0,0,0
Cc1cc2nc(-c3ccc(SCc4ccc(C(=O)O)cc4)nc3)[nH]c2cc1C,0,0,0,0,0,0
CN(C)CCCNc1c2c(nc3ccccc13)CCC2,0,0,0,0,0,0
CCOc1cc(/C=C2\COc3ccccc3C2=O)ccc1OCC(=O)N(C)C,0,0,62,0,0,0
Cc1noc2ncnc(Oc3cc(Cl)ccc3Cl)c12,0,0,94,0,0,0
COc1cc(C(=O)Nn2cnnc2)ccc1OC(F)F,0,0,0,0,0,0
COc1ccc(/C=N/N2C(=O)CSC2=S)cc1,0,0,0,0,0,0
Oc1ccc(CN2CCc3ccccc3C2)c2cccnc12,71,0,94,0,0,84
CC(C)Cc1nnc(NC(=O)CCC(=O)N2CCN(c3ccccc3F)CC2)s1,0,0,0,0,0,0
COc1ccc(/C=N/NC(=O)c2ccc(N)cc2)cc1Cn1cc([N+](=O)[O-])cn1,0,0,0,0,0,0
COc1ccc(N2CCCC2)c(NC(=O)c2ccc([N+](=O)[O-])o2)c1,0,0,53,0,0,0
COc1cc(CN2CCc3ccccc3C2)ccc1O,0,0,0,0,0,95
SMILES,TRPM1 prom inh,CF NFkB inh,Peg3 prom inh,HIF-2a block,KKLEB tox,Shn3 3UTR inh
CC1CN(C(=O)COC(=O)Cc2ccc(Cl)cc2)CC(C)O1 (stereo not drawn),0,0,0,0,0,0
COc1cccc(/C=C2\SC(=S)N(CCC(=O)N3CCCCC3)C2=O)c1,0,0,90,46,0,0
CC(Oc1ccc(Cl)cc1)C(=O)N/N=C/c1ccsc1 (stereo not drawn),0,0,0,0,0,0
CCOC(=O)c1sc(NNC(=O)c2ccc(C)cc2)nc1C,0,0,0,0,0,0
Cc1cccc(C(=O)n2c(=S)nc3cc(C)ccn32)c1,0,0,0,0,0,0
COc1cc(/C=N/N=C(N)N)ccc1OCc1ccccc1Cl,0,0,102.0,0,0,0
Cc1cc(/C=N/n2cnnc2)c(C)n1-c1ccc(OCc2ccc(Cl)cc2Cl)cc1,92,0,0,81,0,98
Fc1ccc(NC(=S)N2CCCN(c3ccc(C(F)(F)F)cn3)CC2)c(F)c1,0,0,0,0,0,89
Cc1nn(CC(=O)Nc2ccc(S(N)(=O)=O)cc2)c(=O)c2ccccc12,0,0,0,0,0,0
O=C1c2ccccc2C(c2nnnn2-c2ccc3c(c2)OCCO3)N1Cc1cccs1 (stereo not drawn),-,-,-,0,-,-
Cc1ccc(C2=C(O)C(=O)C(c3ccc(C)cc3)=C(O)C2=O)cc1,0,56,0,0,0,0
O=C(CCCN1C(=O)/C(=C/c2ccccc2Cl)SC1=S)Nc1ccccn1,0,0,0,79,0,0
COC(=O)N/N=C/c1ccc([N+](=O)[O-])s1,0,0,0,0,0,0
O=C(CCN1C(=O)/C(=C\c2ccccc2Cl)SC1=S)N1CCN(c2ccccc2)CC1,0,0,100,60,0,0
CC(C)c1ccc(/C=C/C2=NNC(=O)CC2)cc1,0,0,0,0,0,0
O=C(Nc1nc(-c2ccccn2)cs1)c1cccc(S(=O)(=O)N2CCOCC2)c1,0,0,0,0,0,87.7
CN(C)c1ccc(/C=C/c2nc3ccccc3c(=O)[nH]2)cc1,0,0,0,0,-76.7,0
NC(CCc1ccccc1)c1csc(Nc2ccc(C(F)(F)F)cn2)n1 (stereo not drawn),-,0,109.6,0,0,0
Cc1c(N=C2N=C(NC(=O)c3ccc(F)cc3)c3ccccc32)c(=O)n(-c2ccccc2)n1C,0,0,63,0,0,0
Cc1cc(SCC(=O)N/N=C/c2ccc(O)c(O)c2)nc2ccccc12,0,0,0,0,0,0
CCCCC1(Cc2cccc([N+](=O)[O-])c2)C(=O)N(c2ccccc2)N(c2ccccc2)C1=O,0,0,52,0,0,0
Fc1ccc(-c2c[nH]c(=S)n2Cc2ccccc2)cc1,0,0,0,0,0,0
Cc1cc(-c2ccco2)c(C#N)c2nc3ccccc3n12,0,0,0,0,0,0
CC[C@@H](C)[C@H](C(CC(=O)N1CCCC1[C@@H](OC)[C@H](C)C(=O)N[C@H](Cc1ccccc1)c1nccs1)OC)N(C)C(=O)[C@H](NC(=O)[C@@H](C(C)C)N(C)C)C(C)C (stereo partly drawn),0,62.5,0,0,0,0
O=S1(=O)CCC(NC(=S)N2CCOCC2)C1 (stereo not drawn),0,0,0,0,0,0
C/C(CC(=O)Nc1ccc(Cl)cn1)=N\NC(=O)Cc1cccs1,0,0,0,0,0,0
CC(=O)Nc1ccc(S(=O)(=O)NC(C)C(=O)NCC(c2ccco2)N2CCCCC2)cc1 (stereo not drawn),-,0,0,0,0,0
